The record followed here is PubChem BioAssay (NCATS).

SMILES strings stand for the structures. Records with an inconclusive call do not appear. Unmarked numbers belong to inactive results. The source made the active and inactive calls. Calls follow the shape of the dose curve; as a rule, active = well fitted curve in the direction sought with a large enough effect; inconclusive = small, poorly fitted or top-dose-only effect, or another doubt; inactive = no such curve, though single readings can be large; an effect the other way counts as inactive or inconclusive.

Assay [1] is described as follows: NS1 protein of Zika virus - qHTS assay to identify small molecule inhibitors in human HEK 293 cells (AID 1347053). Also: series mostly up to about 46 µM; nearly all actives have a fitted effect of over 55% in size. A digest of the protocol:
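HEK 293; 20 h pre-culture, 37 C/5% CO2; cpd 1 h pre-infection; ZIKV MR766, MOI = 0.5, 24 h, 37 C; TR-FRET NS1 readout (two anti-NS1 Abs); norm. to no-virus vs infected.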
Background: qHTS replaces the single test concentration by a dilution series.

Assay [2] can be described thus: qHTS of pediatric cancer cell lines to identify multiple opportunities for drug repurposing: Primary screen for TC32 cells (AID 1347089). Also: nearly all actives have a fitted effect of over 60% in size. Also: potency is read from the fitted curve at half-maximal effect. A digest of the protocol:
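TC32 cells, 500-1,000/well in growth medium, compound-treated 48 h at 37 °C; viability from CellTiter-Glo luminescence. Primary screen: MIPE 11-point (0.78 nM–46 µM final), NPC 8-point (0.59 nM–46 µM final); confirmatory at 11-point dilutions.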

Assay [3] in a line: qHTS of pediatric cancer cell lines to identify multiple opportunities for drug repurposing: Primary screen for DAOY cells (AID 1347090). Also: nearly all actives have a fitted effect of over 55% in size. Also: potency is read from the fitted curve at half-maximal effect. The gist of the method:
(§1)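 Cell viability, CellTiter-Glo luminescence; 500-1,000 cells/well, 8- or 11-point titration, 48 h compound exposure at 37 degrees C, 5% CO2. Controls: DMSO neutral, bortezomib 2.3 µM final as positive.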

A short description of assay [4]: qHTS of pediatric cancer cell lines to identify multiple opportunities for drug repurposing: Primary screen for SJ-GBM2 cells (AID 1347091). Also: potency is read from the fitted curve at half-maximal effect. A digest of the protocol:
as §1

Assay [5] is described as follows: qHTS of pediatric cancer cell lines to identify multiple opportunities for drug repurposing: Primary screen for A673 cells (AID 1347092). Also: nearly all actives have a fitted effect of over 45% in size. Also: potency is read from the fitted curve at half-maximal effect. The gist of the method: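 A673 cells (500-1,000 cells/well) were treated 48 hours at 37 degrees C with compounds at 11-point (0.78 nM to 46 µM) or 8-point (0.59 nM to 46 µM) dilutions. Viability read by CellTiter-Glo luminescence; concentration-response curves fitted.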

With `C/C(=N/NC(=O)c1ccncc1)C(=O)O`, the Potency entry in assay [1], in assay [2], in assay [3], in assay [4] and in assay [5] was “inactive” in each case.
In the case of `O=C(O)Cc1ccc(OCCNC[C@H](O)c2ccccc2)cc1`, the Potency entry in assay [1], in assay [2], in assay [3], in assay [4] and in assay [5] was “inactive” throughout.
With `CC(=O)N(c1onc(C)c1C)S(=O)(=O)c1ccc(N)cc1`, the Potency entry in assay [1], in assay [2], in assay [3], in assay [4] and in assay [5] was “inactive” each time.
On to `COC(=O)C1=C(C)NC(COC(N)=O)=C(C(=O)OC(C)C)C1c1cccc(Cl)c1Cl` (stereo not given), for which the Potency result in assay [1], in assay [2], in assay [3], in assay [4] and in assay [5] was “inactive” throughout.
For the compound `Cc1ccc2c(Cl)cc(Cl)c(O)c2n1`, the Potency result in assay [1], in assay [2], in assay [3], in assay [4] and in assay [5] was “inactive” throughout.
With `O=C(O)/C=C(\CC(=O)O)C(=O)O`, the Potency entry in assay [1], in assay [2], in assay [3], in assay [4] and in assay [5] was “inactive” each time.
Take `Cc1cc2nc3ccc(=[N+](C)C)cc-3sc2cc1N`: in assay [1], the Potency result was “inactive”. The Potency in assay [2] was 2.97 µM (active); in assay [3], 13.3 µM (active); in assay [4], 21.1 µM (active); in assay [5] it was 10.6 µM (active).
For `NS(=O)(=O)c1ccc(N2CCCCS2(=O)=O)cc1`, in that order: “inactive”, “inactive”, “inactive”, “inactive” and “inactive”.
The matching figures for `Cn1cc(S(C)=O)c(=O)c2ccc(F)cc21` (stereo not given): “inactive”, “inactive”, “inactive”, “inactive” and “inactive”.
The matching figures for `Cc1ccc(-c2ccccc2C#N)cc1`: “inactive”, “inactive”, “inactive”, “inactive” and “inactive”.
For the compound `CN1CC(=O)N2[C@H](c3ccc4c(c3)OCO4)c3[nH]c4ccccc4c3C[C@@H]2C1=O`, the Potency entry in assay [1], in assay [2], in assay [3], in assay [4] and in assay [5] was “inactive” throughout.
Consider `CCOC(=O)Cn1cccc1-c1nc(-c2ccc(OC)cc2)c(-c2ccc(OC)cc2)s1`, for which the Potency entry in assay [1], in assay [2], in assay [3], in assay [4] and in assay [5] was “inactive” throughout.
As for `CN(C(=O)C(Cl)Cl)c1ccc(OC(=O)c2ccco2)cc1`, the Potency result in assay [1], in assay [2], in assay [3], in assay [4] and in assay [5] was “inactive” in each case.
Turning to `CCOC(=O)CN1CCCC1=O`, the Potency entry in assay [1], in assay [2], in assay [3], in assay [4] and in assay [5] was “inactive” in each case.
For the compound `CC(C)(C)CC(=O)OCC(=O)[C@@]1(O)CC[C@H]2[C@@H]3CCC4=CC(=O)C=C[C@]4(C)[C@H]3[C@@H](O)C[C@@]21C`, the Potency result in assay [1], in assay [2], in assay [3], in assay [4] and in assay [5] was “inactive” throughout.
In the case of `Nc1c[n+](N2CCOCC2)no1`, the Potency result in assay [1], in assay [2], in assay [3], in assay [4] and in assay [5] was “inactive” each time.
`O=c1[nH]c(=O)n([C@H]2O[C@H](CO)[C@@H](O)[C@@H]2O)cc1/C=C\Br`: the Potency result in assay [1], in assay [2], in assay [3], in assay [4] and in assay [5] was “inactive” each time.
On to `COc1ccc2nc(SCc3ncc(C)c(OC)c3C)[nH]c2c1`, for which the Potency result in assay [1], in assay [2], in assay [3], in assay [4] and in assay [5] was “inactive” throughout.
In the case of `CC1(C)O[C@@H]2C[C@H]3[C@@H]4CCC5=CC(=O)C=C[C@]5(C)[C@@]4(F)[C@@H](O)C[C@]3(C)[C@]2(C(=O)CO)O1`, the Potency entry in assay [1], in assay [2], in assay [3], in assay [4] and in assay [5] was “inactive” in each case.
Turning to `O=c1[nH]c2ccccc2c(=O)n1CCCl`, the Potency entry in assay [1], in assay [2], in assay [3], in assay [4] and in assay [5] was “inactive” each time.
With `CSc1ccc(/C=C2/C(C)=C(CC(=O)O)c3cc(F)ccc32)cc1`, the Potency entry in assay [1], in assay [2], in assay [3], in assay [4] and in assay [5] was “inactive” in each case.
Take `O=C(C1CCCCC1)N1CC(=O)N2CCCc3ccccc3C2C1` (stereo not given): the Potency entry in assay [1], in assay [2], in assay [3], in assay [4] and in assay [5] was “inactive” each time.
Consider `COc1cc(C=O)ccc1O`, for which the Potency result in assay [1], in assay [2], in assay [3], in assay [4] and in assay [5] was “inactive” each time.
On to `COC(=O)CCCCC(CCSS/C(CCO)=C(\C)N(C=O)Cc1cnc(C)nc1N)SC(C)=O` (stereo not given), for which the Potency result in assay [1], in assay [2], in assay [3], in assay [4] and in assay [5] was “inactive” throughout.
On to `NC(=O)NS(=O)(=O)c1ccc(Cl)cc1`, for which the Potency entry in assay [1], in assay [2], in assay [3], in assay [4] and in assay [5] was “inactive” each time.
Consider `COc1ccc(OC(=O)N(CC(=O)O)Cc2ccc(OCCc3nc(-c4ccccc4)oc3C)cc2)cc1`, for which the Potency entry in assay [1], in assay [2], in assay [3], in assay [4] and in assay [5] was “inactive” throughout.
Take `CC(C)CCCC(C)NCCC(C)C` (stereo not given): the Potency result in assay [1], in assay [2], in assay [3], in assay [4] and in assay [5] was “inactive” in each case.
Turning to `C[C@H]1NCc2cc(-c3ccc4c(=O)c(C(=O)O)cn(C5CC5)c4c3OC(F)F)ccc21`, the Potency entry in assay [1], in assay [2], in assay [3], in assay [4] and in assay [5] was “inactive” in each case.
Turning to `CCCCC(O)/C=C(C)/C=C/C=C/C(=O)N1CCCC1=O` (stereo not given), the Potency result in assay [1], in assay [2], in assay [3], in assay [4] and in assay [5] was “inactive” throughout.
Turning to `OC[C@]1(O)OC[C@@H](O)[C@H](O)[C@@H]1O`, the Potency result in assay [1], in assay [2], in assay [3], in assay [4] and in assay [5] was “inactive” throughout.
Turning to `Oc1ccccc1-c1nnco1`, the Potency entry in assay [1], in assay [2], in assay [3], in assay [4] and in assay [5] was “inactive” in each case.
Take `Nc1nnnn1-c1ccccc1`: the Potency result in assay [1], in assay [2], in assay [3], in assay [4] and in assay [5] was “inactive” each time.
Take `C=CCOc1cc(Cl)ccc1C(=O)NCCN(CC)CC`: the Potency result in assay [1], in assay [2], in assay [3], in assay [4] and in assay [5] was “inactive” each time.
